These results are taken from PubChem BioAssay.

Experiment [1] has as its system PRMT1 (protein arginine N-methyltransferase 1). The experiment is described as follows: PRMT1 binders on small-molecule microarrays, primary screen, biochemical, small-molecule microarray, 635 nm fluorescence (AID 1088).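 Further: binding of Prmt1 protein to compounds spotted on small-molecule microarray slides.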 The following applies: small-molecule microarray binding, higher = more signal.
Experiment [2] in a line: yeast growth modulation, basal conditions, primary screen, YJM789 clinical isolate, OD600, 24 h (AID 1089).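 Further: growth of clinical yeast isolate S. cerevisiae YJM 789 seeded 1000 cells per well; test concentration not given here.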 The following applies: S. cerevisiae YJM789 growth, higher = more signal, called active from +8 up or from −8 down.
Experiment [3] can be described thus: fission yeast growth modulation, primary screen, strain 972, OD600, 24 h, no modulator (AID 1090).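 Further: basal condition with compound alone and no growth modifier present; test concentration not given here.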 The settings on record: S. pombe 972 growth, higher = more signal, called active from +8 up or from −8 down.
The nature of experiment [4]: S. cerevisiae growth modulation with rapamycin, primary screen, strain BY4716, OD600, 96 h (AID 1091). Further: test concentration not given here. The following applies: higher = more signal, called active from +8 up or from −8 down.
For experiment [5], the target named is Torsin-1A-interacting protein 2 (Homo sapiens) (UniProt Q8NFQ8). The experiment is described as follows: LULL1 binders on small-molecule microarray, primary screen, cell lysate, human LULL1 lysate, 635/667 nm fluorescence (AID 1092).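 Further: probe is lysate of COS7 cells overexpressing human LULL1; score merges per-feature 667 nm fluorescence with signal-to-noise.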 The following applies: hLULL1 lysate binding, 635 nm fluorescence, higher = more signal.
The nature of experiment [6]: E. coli growth modulation, two-sided OD650, primary screen, E. coli filamentation project, strain DRC41, 24 h (AID 1093).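 Further: MC1000 strain lacking acrAB efflux and sulA so SOS filamentation is blocked; test concentration not given here.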 The settings on record: OD650, 24 h, higher = more signal, called active from +8 up or from −8 down.
The nature of experiment [7]: small-molecule microarray binders of probe aLefty2, primary screen, biochemical, biotinylated probe, 635/667 nm fluorescence (AID 1094).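 Further: score merges spot fluorescence near 667 nm with spot signal-to-noise ratio.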 The settings on record: higher = more signal.
In experiment [8] the test system is Noggin (protein binding on small-molecule microarray). The experiment is described as follows: Noggin binders on small-molecule microarray, primary screen, biochemical, 635/667 nm fluorescence (AID 1095).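 Further: score merges 667 nm feature fluorescence with signal to noise over triplicate slides.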 The following applies: 635 nm fluorescence, higher = more signal.
Experiment [9] concerns the target Neurogenic locus notch homolog protein 3 (Homo sapiens) (UniProt Q9UM47). The experiment is described as follows: NOTCH3 binders on small-molecule microarray, primary screen, biochemical, 635/667 nm fluorescence (AID 1096). The settings on record: NOTCH3 binding, 635 nm fluorescence, higher = more signal.
Experiment [10] is described as follows: small-molecule microarray binders of probe aEGFR, primary screen, biochemical, biotinylated probe, 635/667 nm fluorescence (AID 1097).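 Further: probe is a biotinylated anti-EGFR antibody binding compounds printed on slides; score combines fluorescence near 667 nm and signal to noise of each spot.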 The settings on record: higher = more signal.
Experiment [11] relates to Plasmodium falciparum Sir2 (PF13_0152, Sir2A). The experiment is described as follows: pfSir2 binders on small-molecule microarrays, primary screen, biochemical, small-molecule microarray, 635 nm fluorescence (AID 1098).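 Further: score merges spot fluorescence intensity with its signal-to-noise ratio.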 The following applies: small-molecule microarray binding, fluorescence 635 nm; higher = more signal.
Experiment [12] is described as follows: small-molecule microarray binders of probe aDKK1, primary screen, biochemical, biotinylated probe, 635/667 nm fluorescence (AID 1099).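 Further: score merges 667nm spot fluorescence with signal to noise across triplicate slides; reference of the scale not given here.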 The settings on record: higher = more signal.
A short description of experiment [13]: small-molecule microarray binders of probe aCHRDL2, primary screen, biochemical, biotinylated probe, 635/667 nm fluorescence (AID 1100). The following applies: higher = more signal.
A short description of experiment [14]: splicing luciferase reporter signal modulators, primary screen, spliceosome inhibition project, cell-based, HEK293, splice +/- reporter (AID 1101).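 Further: HEK293 cells carrying a splicing-competent luciferase reporter gene; test concentration not given here.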 The settings on record: luminescence, 24 h, higher = more signal, called active from +8 up or from −8 down.
For experiment [15], the target named is Fibroblast growth factor 10 (Homo sapiens) (UniProt O15520). The experiment is described as follows: FGF10 binders on small-molecule microarrays, primary screen, biochemical, small-molecule microarray, 635 nm fluorescence (AID 1102). The settings on record: FGF10 binding, fluorescence 635 nm, higher = more signal.
The test system of experiment [16] is glycogen synthase kinase-3 (GSK3A per assay name; protocol says GSK3B). The experiment is described as follows: GSK3 binders on small-molecule microarrays, primary screen, biochemical, small-molecule microarray, 635 nm fluorescence, GSK3A (AID 1103). Further: the record names both GSK3A and GSK3B. The settings on record: small-molecule microarray binding, fluorescence 635 nm; higher = more signal.
Experiment [17] concerns the target Epidermal growth factor receptor (Homo sapiens) (UniProt P00533). The experiment is described as follows: EGFR binders on small-molecule microarrays, primary screen, biochemical, small-molecule microarray, 635 nm fluorescence (AID 1104).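 Further: score merges 667 nm emission intensity with spot signal to noise over triplicate slides.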 The settings on record: EGFR binding, higher = more signal.
Experiment [18] deals with Follistatin-related protein 3 (Homo sapiens) (UniProt O95633). The experiment is described as follows: FSTL3 binders on small-molecule microarrays, primary screen, biochemical, small-molecule microarray, 635 nm fluorescence (AID 1105).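 Further: score merges emission near 667 nm and signal to noise per printed spot across three slides.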 The settings on record: FSTL3 binding, higher = more signal.
The target of experiment [19] is Dickkopf-related protein 1 (Homo sapiens) (UniProt O94907). The experiment is described as follows: DKK1 binders on small-molecule microarrays, primary screen, biochemical, small-molecule microarray, 635 nm fluorescence scan (AID 1106).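 Further: score merges emission near 667 nm with signal to noise over three replicate slides.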 The settings on record: DKK1 binding, higher = more signal.
In experiment [20] the test system is Inhibin beta A chain (activin A). The experiment is described as follows: INHBA (activin A) binders on microarrays, primary screen, biochemical, small-molecule microarray, 635 nm fluorescence scan (AID 1107).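 Further: mouse activin A protein probed at 4.33 µg/mL on printed slides; score merges bound-protein fluorescence near 667 nm with spot signal-to-noise.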 The following applies: small-molecule microarray binding, higher = more signal.

The source made the active and inactive calls.

Chain of Dickkopf-related protein 1 (Homo sapiens) (O94907 whole entry, looked up): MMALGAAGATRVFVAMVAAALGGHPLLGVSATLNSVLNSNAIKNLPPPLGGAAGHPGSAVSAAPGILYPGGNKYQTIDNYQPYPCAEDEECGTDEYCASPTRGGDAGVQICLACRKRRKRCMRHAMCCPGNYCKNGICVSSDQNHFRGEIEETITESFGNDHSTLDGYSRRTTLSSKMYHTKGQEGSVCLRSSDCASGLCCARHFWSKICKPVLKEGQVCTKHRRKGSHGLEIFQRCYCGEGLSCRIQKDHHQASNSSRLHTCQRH
Chain of Follistatin-related protein 3 (Homo sapiens) (O95633 whole entry, looked up): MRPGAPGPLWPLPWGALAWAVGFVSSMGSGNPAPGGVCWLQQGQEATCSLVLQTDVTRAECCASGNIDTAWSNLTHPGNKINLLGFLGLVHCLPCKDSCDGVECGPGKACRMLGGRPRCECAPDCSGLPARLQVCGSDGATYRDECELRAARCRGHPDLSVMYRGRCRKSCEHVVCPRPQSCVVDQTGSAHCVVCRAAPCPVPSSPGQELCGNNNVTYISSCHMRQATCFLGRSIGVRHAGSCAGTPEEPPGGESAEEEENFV
Chain of Neurogenic locus notch homolog protein 3 (Homo sapiens) (Q9UM47 whole entry, looked up): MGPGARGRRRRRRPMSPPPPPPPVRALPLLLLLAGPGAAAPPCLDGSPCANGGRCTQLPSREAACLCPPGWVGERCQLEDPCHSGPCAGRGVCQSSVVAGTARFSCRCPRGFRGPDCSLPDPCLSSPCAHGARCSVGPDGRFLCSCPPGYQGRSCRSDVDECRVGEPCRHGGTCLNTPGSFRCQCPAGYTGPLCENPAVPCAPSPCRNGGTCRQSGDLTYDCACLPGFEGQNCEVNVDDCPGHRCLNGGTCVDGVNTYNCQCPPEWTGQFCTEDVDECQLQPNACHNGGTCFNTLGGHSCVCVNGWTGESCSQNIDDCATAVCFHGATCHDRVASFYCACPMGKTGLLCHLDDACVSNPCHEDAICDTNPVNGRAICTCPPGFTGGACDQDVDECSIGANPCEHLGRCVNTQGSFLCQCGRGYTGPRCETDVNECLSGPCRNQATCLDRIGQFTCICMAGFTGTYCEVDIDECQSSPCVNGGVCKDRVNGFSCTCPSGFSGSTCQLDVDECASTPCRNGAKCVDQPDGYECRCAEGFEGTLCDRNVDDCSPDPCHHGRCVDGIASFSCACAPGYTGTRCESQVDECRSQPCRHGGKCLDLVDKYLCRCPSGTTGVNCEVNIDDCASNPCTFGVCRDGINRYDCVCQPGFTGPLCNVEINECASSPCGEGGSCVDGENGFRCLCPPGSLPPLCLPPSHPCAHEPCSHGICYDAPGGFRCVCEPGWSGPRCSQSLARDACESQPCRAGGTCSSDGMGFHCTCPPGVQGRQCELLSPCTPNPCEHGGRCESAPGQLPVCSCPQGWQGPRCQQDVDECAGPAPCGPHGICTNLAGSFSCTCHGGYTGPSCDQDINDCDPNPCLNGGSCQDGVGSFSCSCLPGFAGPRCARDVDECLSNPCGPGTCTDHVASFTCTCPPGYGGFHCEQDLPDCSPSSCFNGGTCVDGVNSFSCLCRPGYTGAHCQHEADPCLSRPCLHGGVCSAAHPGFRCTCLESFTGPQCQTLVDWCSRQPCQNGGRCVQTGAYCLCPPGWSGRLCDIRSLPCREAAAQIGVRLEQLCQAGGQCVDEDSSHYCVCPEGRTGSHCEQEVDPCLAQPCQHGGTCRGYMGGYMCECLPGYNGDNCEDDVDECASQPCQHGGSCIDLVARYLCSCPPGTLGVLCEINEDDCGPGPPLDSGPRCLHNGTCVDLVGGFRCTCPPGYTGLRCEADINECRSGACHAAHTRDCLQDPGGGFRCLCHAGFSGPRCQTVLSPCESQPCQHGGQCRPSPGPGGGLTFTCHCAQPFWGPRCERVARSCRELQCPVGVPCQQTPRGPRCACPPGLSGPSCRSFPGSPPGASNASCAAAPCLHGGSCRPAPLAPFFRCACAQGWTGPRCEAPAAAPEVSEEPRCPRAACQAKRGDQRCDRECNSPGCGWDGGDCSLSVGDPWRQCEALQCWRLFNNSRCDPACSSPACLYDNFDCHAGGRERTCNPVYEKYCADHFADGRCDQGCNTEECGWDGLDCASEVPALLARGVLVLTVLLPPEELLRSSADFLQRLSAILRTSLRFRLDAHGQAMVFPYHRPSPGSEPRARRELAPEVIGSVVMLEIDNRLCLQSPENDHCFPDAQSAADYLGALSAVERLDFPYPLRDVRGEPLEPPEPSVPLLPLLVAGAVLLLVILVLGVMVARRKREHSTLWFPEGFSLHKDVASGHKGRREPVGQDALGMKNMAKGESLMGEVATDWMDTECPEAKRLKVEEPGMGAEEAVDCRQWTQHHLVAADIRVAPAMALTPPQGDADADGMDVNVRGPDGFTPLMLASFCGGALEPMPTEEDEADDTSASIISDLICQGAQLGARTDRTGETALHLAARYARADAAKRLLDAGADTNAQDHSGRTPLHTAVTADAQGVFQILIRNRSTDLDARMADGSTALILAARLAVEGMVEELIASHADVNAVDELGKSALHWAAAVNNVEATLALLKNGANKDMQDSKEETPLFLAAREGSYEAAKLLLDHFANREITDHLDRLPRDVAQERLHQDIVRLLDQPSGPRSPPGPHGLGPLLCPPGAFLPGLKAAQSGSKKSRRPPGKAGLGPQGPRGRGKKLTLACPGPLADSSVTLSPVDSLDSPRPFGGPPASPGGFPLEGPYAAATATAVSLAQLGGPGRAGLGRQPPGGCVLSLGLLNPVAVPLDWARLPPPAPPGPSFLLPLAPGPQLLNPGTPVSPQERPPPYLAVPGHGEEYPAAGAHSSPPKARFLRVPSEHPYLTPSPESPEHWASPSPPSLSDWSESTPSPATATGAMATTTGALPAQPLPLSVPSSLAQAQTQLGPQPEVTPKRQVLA
Chain of Torsin-1A-interacting protein 2 (Homo sapiens) (Q8NFQ8 whole entry, looked up): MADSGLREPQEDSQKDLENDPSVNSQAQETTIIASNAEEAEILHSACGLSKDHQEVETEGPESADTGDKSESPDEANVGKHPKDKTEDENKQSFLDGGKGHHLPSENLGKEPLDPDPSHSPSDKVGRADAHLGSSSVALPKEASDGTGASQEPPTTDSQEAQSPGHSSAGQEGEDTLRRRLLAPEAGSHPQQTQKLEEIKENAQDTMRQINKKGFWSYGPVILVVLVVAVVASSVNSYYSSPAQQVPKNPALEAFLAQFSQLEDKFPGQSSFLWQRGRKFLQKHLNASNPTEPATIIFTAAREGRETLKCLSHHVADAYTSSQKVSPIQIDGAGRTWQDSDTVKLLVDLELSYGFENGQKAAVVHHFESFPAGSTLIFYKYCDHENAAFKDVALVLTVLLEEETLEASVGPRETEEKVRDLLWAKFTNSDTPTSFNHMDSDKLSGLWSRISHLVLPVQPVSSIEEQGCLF
Chain of Epidermal growth factor receptor (Homo sapiens) (P00533 whole entry, looked up): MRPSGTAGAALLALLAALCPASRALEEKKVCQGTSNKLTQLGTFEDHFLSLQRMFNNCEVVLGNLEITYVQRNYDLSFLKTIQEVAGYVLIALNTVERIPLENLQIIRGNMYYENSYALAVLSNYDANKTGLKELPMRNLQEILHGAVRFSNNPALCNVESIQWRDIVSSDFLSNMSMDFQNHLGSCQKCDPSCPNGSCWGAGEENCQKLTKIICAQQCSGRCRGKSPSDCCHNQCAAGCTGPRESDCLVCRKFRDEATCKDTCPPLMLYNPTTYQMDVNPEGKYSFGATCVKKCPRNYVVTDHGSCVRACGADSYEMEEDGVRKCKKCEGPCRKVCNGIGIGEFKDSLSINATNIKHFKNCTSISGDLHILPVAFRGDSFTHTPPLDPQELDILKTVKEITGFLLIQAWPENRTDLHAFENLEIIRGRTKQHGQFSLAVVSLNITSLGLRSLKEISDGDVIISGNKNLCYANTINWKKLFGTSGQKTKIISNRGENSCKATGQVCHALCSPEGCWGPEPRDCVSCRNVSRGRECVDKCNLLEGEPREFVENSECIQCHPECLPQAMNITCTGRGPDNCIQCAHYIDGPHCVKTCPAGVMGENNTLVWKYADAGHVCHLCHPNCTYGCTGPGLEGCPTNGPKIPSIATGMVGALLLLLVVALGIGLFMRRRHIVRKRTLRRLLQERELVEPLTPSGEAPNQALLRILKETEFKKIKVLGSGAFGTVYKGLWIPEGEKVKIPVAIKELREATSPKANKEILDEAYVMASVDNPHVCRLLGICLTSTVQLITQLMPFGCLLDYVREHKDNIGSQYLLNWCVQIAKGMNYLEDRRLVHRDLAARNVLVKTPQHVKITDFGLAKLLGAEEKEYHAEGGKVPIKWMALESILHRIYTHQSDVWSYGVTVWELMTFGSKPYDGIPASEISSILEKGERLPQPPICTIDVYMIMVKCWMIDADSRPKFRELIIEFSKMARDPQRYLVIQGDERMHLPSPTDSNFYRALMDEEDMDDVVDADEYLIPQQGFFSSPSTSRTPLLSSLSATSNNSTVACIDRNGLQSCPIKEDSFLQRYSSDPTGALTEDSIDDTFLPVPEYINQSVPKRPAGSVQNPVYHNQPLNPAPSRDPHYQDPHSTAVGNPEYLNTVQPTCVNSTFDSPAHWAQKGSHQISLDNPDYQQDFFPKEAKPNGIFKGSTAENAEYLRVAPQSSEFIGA
Chain of Fibroblast growth factor 10 (Homo sapiens) (O15520 whole entry, looked up): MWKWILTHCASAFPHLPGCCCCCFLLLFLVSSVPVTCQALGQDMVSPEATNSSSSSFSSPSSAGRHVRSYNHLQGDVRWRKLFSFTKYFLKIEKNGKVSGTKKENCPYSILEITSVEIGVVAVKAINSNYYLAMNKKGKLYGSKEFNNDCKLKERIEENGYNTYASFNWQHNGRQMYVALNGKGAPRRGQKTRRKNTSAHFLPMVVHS

On to `COCCCNC(=O)[C@@]1(Sc2ccc(C)cc2)CC(=O)N(C2CCCCC2)[C@@H]1c1ccc(CO)cc1I`, for which the composite z-score was 1.54 in experiment [1]; 2.81 in [5]; -0.0333 in [7]; 0.451 in experiment [8]; 1.04 in experiment [9]; 0.0944 in experiment [10]. The composite z-score in [11] is 1.06; in experiment [12] it was 0.79; in experiment [13], 0.629; in experiment [15], 1.01; in experiment [16], 1.28; in experiment [17], 0.549. The composite z-score in experiment [18] was 1.38; in [19], 0.216; in experiment [20], -0.148. Further, the z-score is -1.9 (inactive) in experiment [2]; -0.128 (inactive) in experiment [3]; 0.0267 (inactive) in experiment [4]; 0.331 (inactive) in experiment [6]; -0.924 (inactive) in experiment [14].
Take `[N-]=[N+]=Nc1ccccc1[C@@H]1OC(c2ccc(OCCCO)cc2)=N[C@]1(Cc1ccccc1)C(N)=O`: the composite z-score is -0.0138 in experiment [1]; 2.04 in experiment [5]; 0.0529 in [7]; -0.231 in [8]; 0.383 in experiment [9]; 0.224 in experiment [10]. Moreover, the composite z-score in [11] was 0.807; in experiment [12] it was 0.818; in [13], 0.578; in experiment [15], -0.121; in experiment [16], -0.235; in [17], -0.236. For the same compound, the values for the composite z-score in [18], in [19] and in [20] were -0.294, -0.205 and 0.982, respectively. For the same compound, the z-score is 0.622 (inactive) in [2]; -1.21 (inactive) in [3]; -0.026 (inactive) in experiment [4]; 1.74 (inactive) in experiment [6]; 0.336 (inactive) in experiment [14].
In the case of `COCCOC(=O)N1C(=O)[C@@]2(c3cc(C#CCC(C(=O)OC)C(=O)OC)ccc31)[C@H](C(=O)N1CCCCCCC1)[C@H]1C(=O)O[C@H](c3ccccc3)[C@H](c3ccccc3)N1[C@@H]2c1ccccc1OCCO`, the composite z-score in experiment [1] came to 1.56; in [5] it was 2.88; in [7], 1.82; in [8] it was 1.82; in experiment [9], 1.14; in experiment [10], 1.06. Besides, the composite z-score in [11] was 1.61; in experiment [12], 2.62; in [13], 1.59; in experiment [15], 0.547; in [16] it was 1.32; in experiment [17], 0.893. Besides, the composite z-score in [18] amounted to 1.67; in [19], 0.987; in experiment [20], 1.96. The z-score in [2] is 0.917 (inactive); in experiment [3], -1.08 (inactive); in [4], 3.51 (inactive); in experiment [6] it was 0.858 (inactive); in [14], -0.815 (inactive).
In the case of `C=CCC(OC(C)=O)[C@@H]1[C@@H](N(Cc2ccc(-c3ccccc3)cc2)C(=O)c2ccc(C)cc2)c2cc(OCCCO)ccc2N1C(=O)c1ccc2ccccc2c1` (stereo not given in full), the composite z-score in [1] was 0.0718; in experiment [5], 0.327; in [7] it was -0.173; in [8], 0.166; in [9] it was 0.305; in [10], -0.139. Also, the composite z-score in experiment [11] is -0.376; in [12] it was -0.165; in experiment [13] it was -0.093; in [15] it was 0.265; in [16], -0.549; in [17] it was -0.0575. Besides, the results for the composite z-score in experiment [18], in experiment [19] and in experiment [20] were 0.168, -0.134 and 0.944, respectively. For the same compound, the z-score in experiment [2] is -2.33 (inactive); in [3] it was -0.326 (inactive); in [4], -0.693 (inactive); in [6], 1.34 (inactive); in experiment [14] it was -1.36 (inactive).
`COC(=O)c1c(CC[C@@H](CO)NC(=O)N[C@@H](Cc2ccccc2)Cn2cc(-c3cncn3C)nn2)oc(C(C)=O)c1C(=O)OC`: the composite z-score in experiment [1] is 1.51; in [5] it was 2.99; in experiment [7], -0.215; in experiment [8] it was 0.801; in experiment [9], 0.912; in [10], -0.142. The composite z-score is 0.942 in experiment [11]; -0.193 in [12]; -0.192 in [13]; 0.481 in [15]; 0.352 in experiment [16]; -0.913 in [17]. Besides, the results for the composite z-score in experiment [18], in [19] and in experiment [20] were 0.367, -0.376 and -0.721, respectively. In addition, the z-score in [2] was 0.268 (inactive); in [3] it was -0.0536 (inactive); in [4], -0.131 (inactive); in experiment [6] it was 0.916 (inactive); in experiment [14], -1.71 (inactive).
